Measurements from publication PMC7862700, “An all-to-all approach to the identification of sequence-specific readers for epigenetic DNA modifications on cytosine”.

Experiments:
Experiment in all cases: DAPPL (digital affinity profiling via proximity ligation, sequencing); 10 mM Tris-HCl pH 7.5, 50 mM NaCl, 1 mM DTT, 4% glycerol, room temperature, 30 min; GST-TFs on glutathione beads, 16-mer random dsDNA library, 0.1% formaldehyde crosslink after washing; high values mean tight binding
Settings in all cases: protein: recombinant; tags: N-terminal GST; dsDNA, one strand shown
FLI1 = target: T1, FLI1 (Homo sapiens, UniProt Q01543 1-452)
T1 sequence: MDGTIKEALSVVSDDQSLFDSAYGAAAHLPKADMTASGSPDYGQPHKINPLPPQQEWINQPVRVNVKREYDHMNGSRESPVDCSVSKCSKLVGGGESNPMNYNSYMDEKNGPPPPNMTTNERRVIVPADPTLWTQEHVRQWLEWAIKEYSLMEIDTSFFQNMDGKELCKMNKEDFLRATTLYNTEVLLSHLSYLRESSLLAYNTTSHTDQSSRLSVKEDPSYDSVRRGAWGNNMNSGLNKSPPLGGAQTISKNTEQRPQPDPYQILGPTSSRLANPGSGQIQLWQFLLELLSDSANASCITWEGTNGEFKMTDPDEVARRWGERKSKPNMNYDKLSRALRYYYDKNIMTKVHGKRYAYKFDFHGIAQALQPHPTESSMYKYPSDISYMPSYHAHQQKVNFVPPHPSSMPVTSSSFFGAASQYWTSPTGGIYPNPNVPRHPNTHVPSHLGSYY
Summary of the method: (§1)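 Human transcription factors were made in yeast as GST fusions, captured on glutathione beads and barcoded with DNA. With a tag-only sample included, the pool was incubated with 200 nmole of a random double-stranded 16-mer DNA library in Tris/NaCl/DTT/glycerol buffer at room temperature for 30 min, then crosslinked with 0.1% formaldehyde after washing, ligated by proximity, amplified and sequenced. For binding signal, each hexamer's read frequency for a factor is divided by its frequency for the tag-only sample.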

ELK1 = target: T2, ELK1 (Homo sapiens, UniProt P19419 1-428)
T2 sequence: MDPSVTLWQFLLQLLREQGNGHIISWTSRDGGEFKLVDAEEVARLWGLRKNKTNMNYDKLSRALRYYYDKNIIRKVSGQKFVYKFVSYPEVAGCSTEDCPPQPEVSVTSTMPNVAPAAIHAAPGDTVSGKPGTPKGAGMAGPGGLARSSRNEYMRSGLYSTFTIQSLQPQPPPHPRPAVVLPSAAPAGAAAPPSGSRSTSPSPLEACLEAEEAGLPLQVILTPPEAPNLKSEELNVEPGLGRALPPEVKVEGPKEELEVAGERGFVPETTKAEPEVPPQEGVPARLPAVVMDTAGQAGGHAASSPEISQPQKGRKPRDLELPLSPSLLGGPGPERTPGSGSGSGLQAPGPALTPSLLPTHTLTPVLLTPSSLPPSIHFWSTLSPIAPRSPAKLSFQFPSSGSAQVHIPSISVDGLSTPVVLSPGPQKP
Summary of the method: as §1

GABPA = target: T3, GABPA (Homo sapiens, UniProt Q06546 1-454)
T3 sequence: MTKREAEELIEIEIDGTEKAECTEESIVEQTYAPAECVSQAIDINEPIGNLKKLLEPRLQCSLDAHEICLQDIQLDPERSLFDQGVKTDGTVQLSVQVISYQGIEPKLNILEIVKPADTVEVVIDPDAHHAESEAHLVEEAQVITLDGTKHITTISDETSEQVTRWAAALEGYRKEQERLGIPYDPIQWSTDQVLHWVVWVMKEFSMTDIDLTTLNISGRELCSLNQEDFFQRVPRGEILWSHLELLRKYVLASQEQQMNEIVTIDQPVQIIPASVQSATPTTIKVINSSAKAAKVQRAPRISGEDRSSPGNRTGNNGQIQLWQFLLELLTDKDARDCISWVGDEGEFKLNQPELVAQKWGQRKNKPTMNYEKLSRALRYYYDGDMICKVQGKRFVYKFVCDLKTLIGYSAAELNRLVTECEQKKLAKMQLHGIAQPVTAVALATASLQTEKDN
Summary of the method: as §1

ERG = target: T4, ERG (Homo sapiens, UniProt P11308 1-479)
T4 sequence: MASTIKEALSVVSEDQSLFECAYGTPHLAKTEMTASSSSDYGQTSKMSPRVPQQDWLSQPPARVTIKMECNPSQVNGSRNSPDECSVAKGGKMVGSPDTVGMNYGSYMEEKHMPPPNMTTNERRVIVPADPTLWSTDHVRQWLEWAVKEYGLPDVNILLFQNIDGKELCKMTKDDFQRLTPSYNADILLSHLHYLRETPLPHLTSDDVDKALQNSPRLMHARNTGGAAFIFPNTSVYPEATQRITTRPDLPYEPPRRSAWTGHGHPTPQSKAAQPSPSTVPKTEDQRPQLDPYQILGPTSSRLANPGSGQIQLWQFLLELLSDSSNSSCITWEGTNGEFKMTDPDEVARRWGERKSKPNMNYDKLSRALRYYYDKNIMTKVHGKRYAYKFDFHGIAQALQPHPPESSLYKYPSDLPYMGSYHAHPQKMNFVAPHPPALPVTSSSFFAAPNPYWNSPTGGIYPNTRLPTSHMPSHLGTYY
Summary of the method: as §1

ELF1 = ELF1 (Homo sapiens, UniProt P32519 1-619)
Summary of the method: as §1

SPI1 = SPI1 (Homo sapiens, UniProt P17947 1-270)
Summary of the method: as §1

SPIB = SPIB (Homo sapiens, UniProt Q01892 1-262)
Summary of the method: as §1

ELK3 = target: T5, ELK3 (Homo sapiens, UniProt P41970 1-407)
T5 sequence: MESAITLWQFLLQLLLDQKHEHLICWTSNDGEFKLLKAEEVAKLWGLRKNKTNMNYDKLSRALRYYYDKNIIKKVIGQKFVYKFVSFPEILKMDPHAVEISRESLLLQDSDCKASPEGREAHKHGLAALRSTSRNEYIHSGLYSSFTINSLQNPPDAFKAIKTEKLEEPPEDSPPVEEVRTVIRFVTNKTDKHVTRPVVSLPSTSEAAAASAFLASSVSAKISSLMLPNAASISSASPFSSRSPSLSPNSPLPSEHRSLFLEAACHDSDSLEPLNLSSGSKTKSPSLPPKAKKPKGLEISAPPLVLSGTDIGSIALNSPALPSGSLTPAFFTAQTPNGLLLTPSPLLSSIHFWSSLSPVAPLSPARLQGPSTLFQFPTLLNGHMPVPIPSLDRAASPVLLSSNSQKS
Summary of the method: as §1

FEV = target: T6, FEV (Homo sapiens, UniProt Q99581 1-238)
T6 sequence: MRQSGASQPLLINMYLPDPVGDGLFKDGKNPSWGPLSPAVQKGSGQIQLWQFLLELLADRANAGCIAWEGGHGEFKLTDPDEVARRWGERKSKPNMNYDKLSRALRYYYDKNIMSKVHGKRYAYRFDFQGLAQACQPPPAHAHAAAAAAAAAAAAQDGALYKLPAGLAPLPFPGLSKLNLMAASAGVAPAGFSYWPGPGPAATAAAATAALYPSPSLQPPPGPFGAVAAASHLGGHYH
Summary of the method: as §1

ETV5 = ETV5 (Homo sapiens, UniProt P41161 1-510)
Summary of the method: as §1

SPIC = target: T7, SPIC (Homo sapiens, UniProt Q8N5J4 1-248)
T7 sequence: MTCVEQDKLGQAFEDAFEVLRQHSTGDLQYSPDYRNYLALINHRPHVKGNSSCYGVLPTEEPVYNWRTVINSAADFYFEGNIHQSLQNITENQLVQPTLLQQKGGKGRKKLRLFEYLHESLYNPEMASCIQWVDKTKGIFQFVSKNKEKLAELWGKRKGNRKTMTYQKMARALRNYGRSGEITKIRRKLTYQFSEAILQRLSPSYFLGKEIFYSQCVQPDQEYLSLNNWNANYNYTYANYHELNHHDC
Summary of the method: as §1

ELF4 = ELF4 (Homo sapiens, UniProt Q99607 1-663)
Summary of the method: as §1

ELK4 = target: T8, ELK4 (Homo sapiens, UniProt P28324-2 1-405)
T8 sequence: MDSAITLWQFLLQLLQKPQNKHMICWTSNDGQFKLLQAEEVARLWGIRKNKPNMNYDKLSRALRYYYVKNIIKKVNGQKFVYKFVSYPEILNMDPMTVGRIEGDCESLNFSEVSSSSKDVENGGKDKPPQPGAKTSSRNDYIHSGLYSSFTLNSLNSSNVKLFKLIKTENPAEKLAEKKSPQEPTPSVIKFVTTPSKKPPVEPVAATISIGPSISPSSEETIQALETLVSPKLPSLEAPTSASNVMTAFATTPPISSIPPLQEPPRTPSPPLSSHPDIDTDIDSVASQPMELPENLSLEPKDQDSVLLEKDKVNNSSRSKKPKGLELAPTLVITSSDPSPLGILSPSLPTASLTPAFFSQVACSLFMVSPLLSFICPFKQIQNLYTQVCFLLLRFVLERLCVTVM
Summary of the method: as §1

ETV2 = target: T9, ETV2 (Homo sapiens, UniProt O00321 1-342)
T9 sequence: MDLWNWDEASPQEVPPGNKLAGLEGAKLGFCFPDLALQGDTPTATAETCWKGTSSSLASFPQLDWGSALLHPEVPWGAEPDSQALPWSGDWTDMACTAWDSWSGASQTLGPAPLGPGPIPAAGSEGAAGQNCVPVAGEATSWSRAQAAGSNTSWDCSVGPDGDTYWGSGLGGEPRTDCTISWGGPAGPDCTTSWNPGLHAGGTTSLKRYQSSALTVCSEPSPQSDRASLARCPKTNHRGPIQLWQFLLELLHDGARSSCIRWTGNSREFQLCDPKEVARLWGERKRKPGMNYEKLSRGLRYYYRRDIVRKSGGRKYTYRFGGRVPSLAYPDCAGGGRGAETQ
Summary of the method: as §1

ELF3 = target: T10, ELF3 (Homo sapiens, UniProt P78545 1-371)
T10 sequence: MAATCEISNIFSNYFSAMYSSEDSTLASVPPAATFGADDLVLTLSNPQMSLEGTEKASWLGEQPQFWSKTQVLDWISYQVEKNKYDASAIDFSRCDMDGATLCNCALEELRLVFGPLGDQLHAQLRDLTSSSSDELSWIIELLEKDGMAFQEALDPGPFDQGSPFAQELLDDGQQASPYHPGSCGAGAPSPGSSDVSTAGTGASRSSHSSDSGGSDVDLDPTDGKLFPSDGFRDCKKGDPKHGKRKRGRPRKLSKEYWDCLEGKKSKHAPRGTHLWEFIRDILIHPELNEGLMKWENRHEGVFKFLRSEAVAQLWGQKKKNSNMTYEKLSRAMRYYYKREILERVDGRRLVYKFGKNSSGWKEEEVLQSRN
Summary of the method: as §1

CRX = CRX (Homo sapiens, UniProt O43186 1-299)
Summary of the method: as §1

ETV1 = ETV1 (Homo sapiens, UniProt P50549 1-477)
Summary of the method: as §1

EHF = target: T11, EHF (Homo sapiens, UniProt Q9NZC4 1-300)
T11 sequence: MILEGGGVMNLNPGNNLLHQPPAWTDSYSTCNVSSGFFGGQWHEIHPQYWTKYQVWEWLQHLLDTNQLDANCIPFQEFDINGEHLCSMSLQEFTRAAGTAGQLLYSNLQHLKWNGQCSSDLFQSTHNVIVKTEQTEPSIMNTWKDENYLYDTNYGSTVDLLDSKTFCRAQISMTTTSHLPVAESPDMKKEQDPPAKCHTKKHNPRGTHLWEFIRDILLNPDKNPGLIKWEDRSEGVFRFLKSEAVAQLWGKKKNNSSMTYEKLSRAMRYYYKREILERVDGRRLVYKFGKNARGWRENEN
Summary of the method: as §1

ETV1, sequence (P50549 whole entry): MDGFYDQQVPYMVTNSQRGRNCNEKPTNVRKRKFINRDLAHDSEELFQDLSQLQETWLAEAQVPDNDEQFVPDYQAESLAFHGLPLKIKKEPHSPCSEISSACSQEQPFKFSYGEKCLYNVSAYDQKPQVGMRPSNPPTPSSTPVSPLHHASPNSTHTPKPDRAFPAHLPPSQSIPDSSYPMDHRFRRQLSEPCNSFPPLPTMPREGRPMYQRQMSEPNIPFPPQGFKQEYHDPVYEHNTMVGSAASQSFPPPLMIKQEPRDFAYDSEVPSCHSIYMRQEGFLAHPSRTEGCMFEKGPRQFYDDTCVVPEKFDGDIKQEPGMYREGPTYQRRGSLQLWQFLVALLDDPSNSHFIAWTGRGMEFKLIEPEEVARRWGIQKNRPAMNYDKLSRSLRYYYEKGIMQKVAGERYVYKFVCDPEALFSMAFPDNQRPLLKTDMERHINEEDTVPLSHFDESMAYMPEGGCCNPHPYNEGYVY
ETV5, sequence (P41161 whole entry): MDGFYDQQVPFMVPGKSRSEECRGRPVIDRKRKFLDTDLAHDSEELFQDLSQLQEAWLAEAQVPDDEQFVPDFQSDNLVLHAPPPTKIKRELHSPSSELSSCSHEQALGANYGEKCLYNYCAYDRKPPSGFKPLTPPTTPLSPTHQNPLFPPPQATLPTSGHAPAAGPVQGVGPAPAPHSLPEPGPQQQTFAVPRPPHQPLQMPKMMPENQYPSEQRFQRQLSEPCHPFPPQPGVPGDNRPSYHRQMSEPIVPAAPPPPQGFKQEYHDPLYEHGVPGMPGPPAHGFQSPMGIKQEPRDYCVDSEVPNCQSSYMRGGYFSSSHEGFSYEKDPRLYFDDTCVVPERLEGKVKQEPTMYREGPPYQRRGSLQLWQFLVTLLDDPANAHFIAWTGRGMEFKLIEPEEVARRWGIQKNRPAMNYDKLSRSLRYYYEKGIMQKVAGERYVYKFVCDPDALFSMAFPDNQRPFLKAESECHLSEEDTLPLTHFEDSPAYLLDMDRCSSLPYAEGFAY
ELF4, sequence (Q99607 whole entry): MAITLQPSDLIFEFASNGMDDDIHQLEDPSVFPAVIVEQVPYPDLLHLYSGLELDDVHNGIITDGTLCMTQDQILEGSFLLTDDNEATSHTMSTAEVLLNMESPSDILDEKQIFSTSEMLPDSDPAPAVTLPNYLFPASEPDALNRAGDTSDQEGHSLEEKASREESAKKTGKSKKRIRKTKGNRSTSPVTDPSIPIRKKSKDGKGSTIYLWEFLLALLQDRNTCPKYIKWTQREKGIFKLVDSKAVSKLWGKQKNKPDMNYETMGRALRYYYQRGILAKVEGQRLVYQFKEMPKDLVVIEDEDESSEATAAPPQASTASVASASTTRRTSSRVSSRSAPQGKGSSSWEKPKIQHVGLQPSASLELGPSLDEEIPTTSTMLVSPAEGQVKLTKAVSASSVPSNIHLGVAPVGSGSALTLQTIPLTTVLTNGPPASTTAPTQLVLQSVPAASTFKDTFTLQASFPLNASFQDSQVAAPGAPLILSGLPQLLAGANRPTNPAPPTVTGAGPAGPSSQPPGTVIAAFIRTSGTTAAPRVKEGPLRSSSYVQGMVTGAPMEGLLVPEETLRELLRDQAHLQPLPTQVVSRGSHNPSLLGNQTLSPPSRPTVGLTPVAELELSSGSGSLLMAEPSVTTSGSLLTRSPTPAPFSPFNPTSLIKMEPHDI
SPIB, sequence (Q01892 whole entry): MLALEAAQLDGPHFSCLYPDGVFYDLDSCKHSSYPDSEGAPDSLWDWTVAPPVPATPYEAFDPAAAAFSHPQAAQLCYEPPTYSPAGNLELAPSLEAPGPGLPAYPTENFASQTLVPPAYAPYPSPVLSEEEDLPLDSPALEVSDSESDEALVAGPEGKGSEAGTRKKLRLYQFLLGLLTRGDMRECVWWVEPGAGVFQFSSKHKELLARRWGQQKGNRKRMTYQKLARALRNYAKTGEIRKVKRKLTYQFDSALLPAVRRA
ELF1, sequence (P32519 whole entry): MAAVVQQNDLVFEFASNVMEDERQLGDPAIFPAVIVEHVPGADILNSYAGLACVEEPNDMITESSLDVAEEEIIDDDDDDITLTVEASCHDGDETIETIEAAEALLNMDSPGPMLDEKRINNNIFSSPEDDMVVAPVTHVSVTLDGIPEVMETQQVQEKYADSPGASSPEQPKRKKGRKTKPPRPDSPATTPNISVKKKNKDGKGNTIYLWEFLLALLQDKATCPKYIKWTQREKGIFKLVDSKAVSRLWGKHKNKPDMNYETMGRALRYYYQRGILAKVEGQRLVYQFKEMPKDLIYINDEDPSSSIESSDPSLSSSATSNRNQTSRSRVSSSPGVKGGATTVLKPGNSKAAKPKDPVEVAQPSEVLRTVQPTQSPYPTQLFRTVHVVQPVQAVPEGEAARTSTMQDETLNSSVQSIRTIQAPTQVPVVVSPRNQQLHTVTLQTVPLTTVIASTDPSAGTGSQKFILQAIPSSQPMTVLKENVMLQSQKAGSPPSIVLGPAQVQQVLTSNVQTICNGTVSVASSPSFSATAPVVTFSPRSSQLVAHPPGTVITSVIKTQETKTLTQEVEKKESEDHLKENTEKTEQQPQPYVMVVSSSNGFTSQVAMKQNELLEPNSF
CRX, sequence (O43186 whole entry): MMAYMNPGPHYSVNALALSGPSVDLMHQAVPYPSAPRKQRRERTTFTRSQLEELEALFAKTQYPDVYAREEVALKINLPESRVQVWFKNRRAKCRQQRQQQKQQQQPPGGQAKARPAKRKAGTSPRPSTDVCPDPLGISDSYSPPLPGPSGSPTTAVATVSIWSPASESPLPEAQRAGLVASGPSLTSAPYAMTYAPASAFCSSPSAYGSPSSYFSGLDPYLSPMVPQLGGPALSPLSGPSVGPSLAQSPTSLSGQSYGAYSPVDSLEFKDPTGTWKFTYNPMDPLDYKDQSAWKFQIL

Sequence	binding signal (FLI1)	binding signal (ELK1)	binding signal (GABPA)	binding signal (ERG)	binding signal (ELF1)	binding signal (SPI1)	binding signal (SPIB)	binding signal (ELK3)	binding signal (FEV)	binding signal (ETV5)	binding signal (SPIC)	binding signal (ELF4)	binding signal (ELK4)	binding signal (ETV2)	binding signal (ELF3)	binding signal (CRX)	binding signal (ETV1)	binding signal (EHF)
TTGCAG	1.12 fold enrichment (6-mer frequency, TF over GST control)	1.19 fold enrichment (6-mer frequency, TF over GST control)	1.15 fold enrichment (6-mer frequency, TF over GST control)	1.15 fold enrichment (6-mer frequency, TF over GST control)	1.16 fold enrichment (6-mer frequency, TF over GST control)	1.08 fold enrichment (6-mer frequency, TF over GST control)	1.16 fold enrichment (6-mer frequency, TF over GST control)	1.24 fold enrichment (6-mer frequency, TF over GST control)	1.08 fold enrichment (6-mer frequency, TF over GST control)	1.13 fold enrichment (6-mer frequency, TF over GST control)	1.05 fold enrichment (6-mer frequency, TF over GST control)	1.09 fold enrichment (6-mer frequency, TF over GST control)	1.29 fold enrichment (6-mer frequency, TF over GST control)	1.17 fold enrichment (6-mer frequency, TF over GST control)	1.13 fold enrichment (6-mer frequency, TF over GST control)	1.1 fold enrichment (6-mer frequency, TF over GST control)	1.07 fold enrichment (6-mer frequency, TF over GST control)	
CCAACG	1.12 fold enrichment (6-mer frequency, TF over GST control)	1.15 fold enrichment (6-mer frequency, TF over GST control)	1.09 fold enrichment (6-mer frequency, TF over GST control)	1.17 fold enrichment (6-mer frequency, TF over GST control)	1.2 fold enrichment (6-mer frequency, TF over GST control)	1.15 fold enrichment (6-mer frequency, TF over GST control)	1.07 fold enrichment (6-mer frequency, TF over GST control)	1 fold enrichment (6-mer frequency, TF over GST control)	1.14 fold enrichment (6-mer frequency, TF over GST control)	1.06 fold enrichment (6-mer frequency, TF over GST control)	1.11 fold enrichment (6-mer frequency, TF over GST control)	1.21 fold enrichment (6-mer frequency, TF over GST control)	1.12 fold enrichment (6-mer frequency, TF over GST control)	1.14 fold enrichment (6-mer frequency, TF over GST control)	1.17 fold enrichment (6-mer frequency, TF over GST control)		1.11 fold enrichment (6-mer frequency, TF over GST control)	1.11 fold enrichment (6-mer frequency, TF over GST control)
